# PubChem BioAssay AID818 (SRMLSC, 2007)
# The campaign covered roughly 140,000 compounds. About 2,100 (1.5%) were called active. This is one part of a sample in which actives are shown more often than they occur.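 The calls were made as follows: active = viability at or under a set limit, the compound median less 4 SD (cut at about 6% in these data); inactive = the rest.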
# Assay: primary screen for growth suppressors in beta-catenin knockout HCT116 cells (colon tumor, human) (AID 818);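 also: 0% = Hyamine 1622 control at 20 µM and 100% = untreated cell control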
# Conditions: CellTiter-Glo, 60 h, at 10 µM, hits give low values
row,Structure (SMILES),viability
1,C/C(=N\N1CCN(Cc2ccc(C)cc2)CC1)c1ccco1,99.1% (inactive)
2,COc1ccc(/C=C/C(=O)c2cc(Br)ccc(=O)c2O)cc1,11.3% (inactive)
3,COCCCNC(=S)NC(=O)c1ccc([N+](=O)[O-])cc1,95.7% (inactive)
4,N=c1n(CCc2ccccc2)c2ccccc2n1Cc1ccccc1F,3.71% (active)
5,CCN(CC)c1ccc(/C=N/Nc2nc(C)cc(C)n2)c(O)c1,5.53% (active)
6,Cc1cccc(N2C(=O)SC(SC(=Nc3ccccc3)Nc3ccccc3)C2=O)c1 (configuration not stated),82.6% (inactive)
7,COC(=O)c1c(NC(=O)CN2CCN(S(=O)(=O)c3ccccc3[N+](=O)[O-])CC2)sc2c1CCC(C)C2 (configuration not stated),90.5% (inactive)
8,CCOC(=O)NN1C(=O)c2ccccc2NC1c1ccccc1O (configuration not stated),95% (inactive)
9,COc1cccc2sc(NNC(=O)c3nc4ccccc4s3)nc12,14.9% (inactive)
10,O=[N+]([O-])c1c(NCCO)cc(Sc2nc3ccccc3s2)c2nonc12,1.67% (active)
11,COc1cc2c(cc1O)C(SC)=NC(C)(C)C2,2.29% (active)
12,C/C(=N\NC(=O)Cc1ccc(F)cc1)c1ccc(F)cc1,99.1% (inactive)
13,Cc1cc(C(C)(C)C)cc(C)c1N,100% (inactive)
14,CC(=O)Nc1ccc(SCC(=O)Nc2ccccc2Oc2ccccc2)cc1,86.2% (inactive)
15,O=C(/C=C/c1ccccc1)c1ccoc1,10.1% (inactive)
16,Cc1csc(NC(=O)CN2CCCCCC2)n1,93.4% (inactive)
17,CCOc1ccccc1C1CC(c2cccc(NS(C)(=O)=O)c2)=NN1C(=O)c1ccccc1 (configuration not stated),79.6% (inactive)
18,O=C(NCCCO)/C(=C\C=C\c1ccccc1)NC(=O)c1ccccc1Cl,94% (inactive)
19,COc1ccc(NC(=O)/C(Cl)=C(/Cl)S(=O)Cc2ccc(C)cc2)cn1 (configuration not stated),0.98% (active)
20,COc1ccccc1N=Cc1c(O)c2ccccc2oc1=O,84.7% (inactive)
21,O=C(CCC(=O)c1cccs1)NCc1ccccc1,88.8% (inactive)

row,Structure (SMILES),viability
1,COc1ccc(C(CCNCc2ccccc2F)c2ccc(F)cc2)cc1 (configuration not stated),9.17% (inactive)
2,O=C(/C=C/NCc1ccc(F)cc1)c1ccccc1,87.5% (inactive)
3,CSCC[C@H](NC(=O)OC(C)(C)C)C(=O)N/N=C/c1cc2ccc(C)cc2nc1Cl,1.02% (active)
4,COc1ccc(C(=O)Nc2c(Cl)cc(Cl)cc2C(=O)N2CCC(C)CC2)cc1,77.2% (inactive)
5,CCOC(=O)NN1C(=O)c2ccccc2NC1c1cccc(O)c1 (configuration not stated),106% (inactive)
6,CCC(C)(C)C1CCC(=NNC(=O)c2ccc(Br)o2)CC1 (configuration not stated),94.6% (inactive)
7,OCCCN1c2ccccc2Nc2nnc(-c3ccccc3)cc21,46.3% (inactive)
8,O=C(NNc1ccccc1Cl)C(O)(c1cccc(C(F)(F)F)c1)c1cccc(C(F)(F)F)c1,3.21% (active)
9,CC(=O)NC(C)c1nc2ccccc2n1Cc1ccccc1F (configuration not stated),102% (inactive)
10,S=C1SCN(CCN2CCOCC2)CN1Cc1ccccc1,20.5% (inactive)
11,CCCN1C(=O)C(Cc2nc3ccccc3c(=O)n2-c2ccccc2)c2cc(C)ccc21 (configuration not stated),74.7% (inactive)
12,COc1ccc2c(-c3ccccc3)cc(SCC(=O)N(C)C3CCS(=O)(=O)C3)nc2c1 (configuration not stated),81.2% (inactive)
13,CSCCC(Nc1ccc(S(=O)(=O)N2CCOCC2)cc1[N+](=O)[O-])C(=O)OCC(=O)N(C(C)C)C(C)C (configuration not stated),92.2% (inactive)
14,COc1cc(OC)cc(C(=O)N[C@H](C(=O)OCC(=O)NC(C)c2ccccc2)C(C)C)c1 (some centres not stated),83.7% (inactive)
15,COC1=CCC2([N+](=O)[O-])CN(CC(=O)O)CC1([N+](=O)[O-])C2 (configuration not stated),99% (inactive)
16,Cc1cccc(NC(=O)c2sc(-c3ccccc3)nc2-c2ccc([N+](=O)[O-])cc2)c1,80.5% (inactive)
17,C=CCc1cccc2cc(C(=O)OCC)c(=O)oc12,97.7% (inactive)
18,c1ccc2cc3c(NCCN4CCOCC4)ccnc3cc2c1,2.37% (active)
19,COc1ccc(C(CC(=O)O)NC(=O)Cc2ccccc2)cc1 (configuration not stated),96.5% (inactive)
20,O=C(CC(O)(C(F)(F)F)C(F)(F)F)Nc1ccc(Cl)c(Cl)c1,2.26% (active)
21,OC(CNCC1CCCO1)Cn1c2ccc(Br)cc2c2cc(Br)ccc21 (configuration not stated),1.48% (active)

row,Structure (SMILES),viability
1,CCOC(=O)/C(=C\c1ccc([N+](=O)[O-])cc1)C(=O)c1cc(C(C)=O)c(Nc2ccccc2)s1,1.71% (active)
2,COc1ccc(C2NC(=S)NC3=C2CCc2ccccc23)cc1OC (configuration not stated),81.8% (inactive)
3,CCNS(=O)(=O)c1ccc(NC(=O)c2cncc(Br)c2)cc1,97.6% (inactive)
4,CCCCN1C(=O)c2ccc(C(=O)Nc3ccc(S(=O)(=O)N(C)C)cc3)cc2C1=O,93.3% (inactive)
5,O=[N+]([O-])c1ccc(N/N=C2/CCCCC2c2ccccn2)c([N+](=O)[O-])c1 (configuration not stated),79.6% (inactive)
6,C=CCn1c(SCc2ccc(Cl)c(Cl)c2)nnc1C(CO)NC(=O)c1ccc(OC)cc1 (configuration not stated),90.7% (inactive)
7,CCN(CC)CCOc1ccc2c(c1)C(=NNC(=O)c1ccccn1)c1cc(OCCN(CC)CC)ccc1-2,0.37% (active)
8,CCC(=O)Nc1ccc(C(=O)Nc2ccc3c(c2)C(=O)N(CC2CCCO2)C3=O)cc1 (configuration not stated),93.3% (inactive)
9,Cc1ccc(-c2csc(NC(=O)c3cccs3)n2)cc1,95.5% (inactive)
10,Cc1cc(C)cc(OCC(=O)Nc2nc3ccc([N+](=O)[O-])cc3s2)c1,109% (inactive)
11,Cc1ccc(/C=N/NC(=O)COc2ccccc2-c2ccccc2)cc1,13.9% (inactive)
12,O=C(CC1NCCNC1=O)Nc1cc(Cl)cc(Cl)c1 (configuration not stated),87.8% (inactive)
13,N#C/C(=C/c1ccc(N2CCCCC2)o1)C(=O)NCCc1c[nH]c2ccccc12,90.2% (inactive)
14,Cc1ccc2[nH]c(=O)c(CC=C(Cl)Cl)c(C)c2c1,88.7% (inactive)
15,CN(C)S(=O)(=O)c1cccc(C(=O)Nc2cccnc2)c1,97.9% (inactive)
16,Brc1ccc(-c2csc(N/N=C/c3ccc4c(c3)OCO4)n2)cc1,84.8% (inactive)
17,CCOC(=O)C(NC(=O)CC(C)C)(Nc1sc2c(c1C(N)=O)CCCC2)C(F)(F)F (configuration not stated),97.2% (inactive)
18,Cc1cccc(NC(=O)Cn2c(=O)n(Cc3ccccc3)c(=O)c3c(C)c(C)sc32)c1,77% (inactive)
19,CC(=O)c1sc(NC(=O)c2cccc3ccccc23)nc1C,87.1% (inactive)
20,CCCc1nc(SCC(=O)Nc2ccc(S(=O)(=O)N(C)C)cc2)c2ccccc2n1,72.2% (inactive)
